About 1,200 (52%) of roughly 2,300 compounds were called active. How the calls were made is not given here. The set was probably picked from earlier hits. Some of the results follow. Measured potencies and affinities stand elsewhere.

The results in this text go back to PubChem BioAssay AID435019 (Southern Research Specialized Biocontainment Screening …, 2010).

The nature of this test: mammalian cell cytotoxicity, dose response, cytotoxicity control for M. tuberculosis inhibitor project (AID 435019).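 Further: lower values mean fewer viable cells so more cytotoxicity.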 Particulars: cytotoxicity counter-screen; series mostly up to 40 µM. For orientation: Counterscreens check selectivity or assay interference.
Consider `COC(=O)CSc1nnc([C@H](CC(C)C)NC(=O)OC(C)(C)C)o1`, for which the call was inactive.

Take `COC(=O)C(C)Oc1ccc(Cc2ncc(C(F)(F)F)cc2Cl)cc1` (stereo not drawn): the molecule was called inactive.

`CCCCNC(=S)Nc1ccc2cn[nH]c2c1`: the molecule was classed as inactive.

For the molecule `COC(=O)[C@H](CC(C)C)NC(=O)c1cc2c(cn1)[nH]c1ccccc12`, the call was inactive.

Take `CCc1nc2ccccc2c(C(=O)Nc2cc(C)ccc2C)c1C`: the call was inactive.

With `O=C(Oc1ccc2ccccc2c1)c1cncc(Br)c1`, the outcome was inactive.

Consider `N=C1C(c2nc3ccccc3[nH]2)=C(O)CN1NC(=O)c1c[nH]c2ccccc12`, for which the molecule was classed as inactive.

Consider `CCCCn1c(N)c(N(CC(C)C)C(=O)c2oc3c(Cl)cccc3c2C)c(=O)[nH]c1=O`, for which the result was inactive.

With `Cc1ccc(CN2CC(C(=O)OCc3ccccc3Cl)CC2=O)cc1` (stereo not drawn), the outcome was inactive.

On to `CCOC(=O)CSc1ncnc2c1sc1nc(N3CCOCC3)c3c(c12)CCCC3`, for which the outcome was inactive.

On to `COc1ccc(NC2=C(C(C)=O)C(c3ccc4c(c3)OCO4)C(C(C)=O)C(C)(O)C2)cc1` (stereo not drawn), for which the outcome was inactive.

On to `CCCNC(=O)NC(=O)COc1ccc2oc3ccccc3c2c1`, for which the molecule was classed as inactive.

For the molecule `COc1ccc(-c2cc3n(n2)CCc2nc4ccccc4n2-3)cc1`, the outcome was inactive.

Turning to `NNC(=S)Nc1ccccc1Cl`, the outcome was inactive.

`CCCCCOC(=O)Nc1nnc(CCCCC)s1`: the molecule was called inactive.

On to `O=C(CSc1nnnn1-c1ccc2c(c1)OCCO2)OC1CCCCC1`, for which the outcome was inactive.

In the case of `C=CCc1c(C)nc2ccc(C(=O)OCC)cc2c1Cl`, the molecule was classed as inactive.

Regarding `O=C(Nc1nc2c(s1)CCCC2)c1cc(-c2ccc3c(c2)OCO3)nc2ccccc12`, the call was inactive.

With `C/C(=N\Nc1nc2c(s1)CCCC2)c1ccccc1`, the molecule was called inactive.

As to `COC(=O)c1ccc2c(=O)[nH]c(CSc3nc(C)cs3)nc2c1`, the molecule was classed as inactive.

Regarding `C/C(=N\Nc1ccc([N+](=O)[O-])cc1)c1cccc(N)c1`, the result was inactive.

Turning to `O=C1c2ccccc2S(=O)(=O)c2cc(C(=O)N3CCN(c4c(Cl)cncc4Cl)CC3)ccc21`, the molecule was classed as inactive.

For `O=C(/C=C/c1ccc(OCCCF)cc1)Nc1ccnc(-c2ccncc2)n1`, the molecule was classed as inactive.

As to `CCCCOC1CC(c2ccc(OCc3ccc(OC)cc3)c(OC)c2)N(C)O1` (stereo not drawn), the molecule was classed as inactive.

In the case of `CO/N=C\CC(=O)Nc1ccc(Oc2ccccc2)cc1`, the molecule was called inactive.

Consider `O=C1c2ccccc2C(=O)N1Nc1ccccc1`, for which the molecule was called inactive.

For the molecule `O=C1C(=O)N(c2ccccc2)c2ccccc21`, the outcome was inactive.

For the molecule `CC(=O)c1c(N2CCCC2)[nH]c(-c2ccccc2)nc1=S`, the outcome was inactive.

Consider `Cc1ccc(-c2cccc(NC(=O)C3C4C=CC(C4)C3C(=O)O)c2)o1` (stereo not drawn), for which the result was inactive.

As for `NC(=O)/C(=N\OC(=O)c1ccco1)c1nc(-c2ccc(Br)cc2)cs1`, the molecule was called inactive.

`CCOC(=O)C(C)Oc1ccc(NC(=O)C(Cl)(Cl)Cl)cc1` (stereo not drawn): the molecule was called inactive.

`CCOC1OC(=O)C(Cl)=C1Nc1ccccc1C` (stereo not drawn): the molecule was classed as inactive.

On to `COc1ccc(-c2ccc(=O)n(Cc3c(F)cccc3Cl)n2)cc1`, for which the molecule was called inactive.

Take `O=C(c1ccccc1)C1CN(Cc2ccccc2)CCC1(O)c1ccccc1` (stereo not drawn): the molecule was called inactive.

Take `CCCCn1cnc2cc(NCc3cccc(OC)c3O)ccc21`: the molecule was classed as inactive.

For `c1ccc(Cn2nnc3c(N4CCc5ccccc5C4)ncnc32)cc1`, the molecule was called inactive.

`Oc1ccc(F)c2cccnc12`: the molecule was called inactive.

As for `COc1c(C)cc(C(=O)C2CCCN(Cc3ccccn3)C2)cc1C` (stereo not drawn), the outcome was inactive.

In the case of `CCOC(=O)N1CCN(C(=O)COC(=O)C2CCN(S(=O)(=O)c3c(Cl)cccc3Cl)CC2)CC1`, the call was inactive.

As for `COC(=O)c1cc(Sc2cccc(Cl)c2Cl)ccn1`, the molecule was called inactive.

With `CCOC(=O)Oc1ccc2oc(C)c(C(=O)OCCOC)c2c1`, the call was inactive.

For `Cc1nc(SCC(=O)NCC2CCCO2)c2c3c(sc2n1)CCCC3` (stereo not drawn), the call was inactive.

Regarding `COc1ccc(-c2cc(-c3ccc(OC)cc3)[nH]n2)cc1`, the outcome was inactive.

As to `Cc1ccc2nc(-c3cccc(Br)c3)cc(C(=O)NC3=NCCS3)c2c1`, the outcome was inactive.

As to `O=C(OCC(=O)N1CCN(c2ccccc2)CC1)c1cnc(Cl)c(Cl)c1`, the result was inactive.

Take `CCOC(=O)N1CCC(n2c(SCC(=O)OCc3ccccc3)nc3ccsc3c2=O)CC1`: the result was inactive.

On to `C(=N\N1CCN(C2c3ccccc3-c3ccccc32)CC1)/c1ccccn1`, for which the molecule was called inactive.

`CCCC12CN3CC(CCC)(CN(C1)C3c1ccccn1)C2=O` (stereo not drawn): the call was inactive.

As to `CCOC(=O)Cn1c(-c2ccccc2)ccc(C#N)c1=O`, the molecule was classed as inactive.

With `CCOc1[nH]n(-c2ccccc2)c(=O)c1C=Nc1ccc(OC)cc1`, the call was inactive.

For the molecule `COc1ccccc1/C(C)=N/NC(=S)NCc1ccccc1`, the molecule was classed as inactive.

With `COCCNC(=S)N/N=C(\C)c1ccc(OC)cc1`, the result was inactive.

Turning to `O=C(CCN1C(=O)C2CCCCC2C1=O)Nc1nc(-c2ccc(F)c(F)c2)cs1` (stereo not drawn), the molecule was called inactive.

Turning to `CCOC(=O)c1cc(-c2csc(Nc3c(C)cc(C)cc3C)n2)on1`, the molecule was called inactive.

Take `Nc1c(-c2ccccn2)cnn1-c1nc(-c2ccc(F)cc2)cs1`: the molecule was classed as inactive.

For `CCCOc1ccc2oc(=O)c3c(c2c1)CCCN3C(=O)CN1CCN(c2ncccn2)CC1`, the call was inactive.

On to `CCOC(=O)c1cc(/C(C)=N/OC(=O)c2ccc(C(C)(C)C)cc2)on1`, for which the call was inactive.

For `O=C(Nc1cc(N2CCOCC2)ncn1)NC1(C(F)(F)F)Oc2ccc(Cl)cc2O1` (stereo not drawn), the molecule was called inactive.

For `CCc1ccc(-c2csc(-c3c[nH]c4ccccc34)n2)cc1`, the outcome was inactive.

Regarding `Cc1ccc(CNc2ccc3c(c2)ncn3C(C)(C)C)cc1`, the molecule was classed as inactive.

Regarding `CCn1c(SCC(=O)N(C)CCC#N)nc2cc(S(=O)(=O)N3CCOCC3)ccc21`, the outcome was inactive.

As for `CCc1ccc(N=Nc2ccc(O)c3[nH]cnc23)cc1`, the molecule was called inactive.

`C=CCOc1ccc(/C=C/C(=O)OCC(=O)NCC2CCCO2)cc1` (stereo not drawn): the call was inactive.

As for `CCCCOC(=O)CCN1C(=O)/C(=C2\SC(=S)N(CCC(=O)OCCCC)C2=O)SC1=S`, the molecule was classed as inactive.

Regarding `Cc1ccc(NC(=O)Cn2ccsc2=N)c([N+](=O)[O-])c1`, the call was inactive.

As for `COc1ccc(-c2nc(C#N)c(N3CCc4ccccc4C3)o2)cc1OC`, the result was inactive.

As to `c1ccc(C2[C@H]3CN(CC4CCCCC4)[C@H](c4ccccc4)C34CC2(c2cccnc2)C4)cc1` (stereo partly drawn), the call was inactive.

Regarding `COc1ccc(NC(C#N)c2ccc(OC)cc2)cc1` (stereo not drawn), the result was inactive.

As for `O=[N+]([O-])c1c(C(Cl)Cl)nn(-c2ccc(Cl)cc2)c1N1CCCCC1`, the result was inactive.

As for `O=C(NC(=S)Nc1cccc2cccnc12)c1ccccc1`, the result was inactive.

Turning to `O=C(COc1ccccc1)NNc1nc2ccccc2s1`, the result was inactive.

As for `O=C(COc1cccc(Oc2ccccc2)c1)Nc1ncccn1`, the call was inactive.

With `C/C(=N\NC(=S)Nc1cccc(C)c1)c1cccc(N)c1`, the molecule was classed as inactive.
